This passage reports growth results from PubChem BioAssay (NCI).

What all share (experiment): NCI-60 one-dose screen, 48 h (100 = growth as untreated, 0 = no growth, -100 = all killed)
Common to all, as to conditions: 10 µM unless noted

Assay [1] has as its system T-47D breast.
Assay [2] concerns BT-549 breast.
Assay [3] deals with MDA-MB-435 melanoma.
Assay [4] deals with SW-620 colon.
The subject of assay [5] is MCF7 breast.
Assay [6] deals with HCT-116 colon.
Assay [7] deals with HCC-2998 colon.
Assay [8] concerns KM12 colon.

This is part of a sample that, as a whole, favours compounds with a hit. Of some 83,000 tested, about 20% had one in any assay.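 Step 1: grow cells in 96-well plates. Step 2: add test compound at a single concentration. Step 3: incubate 48 h. Step 4: record percent growth.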 Values without a mark were called inactive. Calls of active or inactive are those of the source. Rule for the calls: active = growth percent below 10; inactive = the rest.

`COc1ccc(S(=O)(=O)Nc2cc(/C=C\c3cc(OC)c(OC)c(OC)c3)cc(OC)c2OC)cc1OC`: the growth in assay [1] was 43.8%; in assay [2], 47%; in assay [3] it was -66.5% (active); in assay [4] it was 25.5%; in assay [5] it was 18.1%; in assay [6], 15.6%. The growth in assay [7] was 21.1%; in assay [8], 21.7%.

Take `CC(C)[C@H](CO)Nc1nc(Nc2ccc(C(=O)NCCNS(=O)(=O)c3cccc4c(N(C)C)cccc34)c(Cl)c2)c2ncn(C(C)C)c2n1`: the growth was 20.6% in assay [1]; -37.9% (active) in assay [2]; 0.754% (active) in assay [3]; 4.97% (active) in assay [4]; 6.04% (active) in assay [5]; 4.44% (active) in assay [6]. Besides, the figures for the growth in assay [7] and in assay [8] were 15.7% and -9.33% (active), respectively.

Consider `CCN(CC)P(=O)(N(CC)CC)N(CCCSC/C=C(\C)CC/C=C(\C)CCC=C(C)C)CCCN1CCN(C)CC1`, for which the growth in assay [1] is 88.9%; in assay [2], 102%; in assay [3], 100%; in assay [4] it was 101%; in assay [5], 97.6%; in assay [6], 97.1%. Also, the growth in assay [7] is 104%; in assay [8], 108%.

Regarding `CC1=NN2C(=NC3=C(CCC/C3=C\c3ccc(Cl)cc3)C2c2ccc(Cl)cc2)S1` (centres undefined), the growth in assay [1] is 89.1%; in assay [2], 97.9%; in assay [3] it was 45.8%; in assay [4], 97.3%; in assay [5], 24.2%; in assay [6], -37.2% (active). Also, the figures for the growth in assay [7] and in assay [8] were 80.6% and 77.2%, respectively.

On to `O=C(Nc1ccc(I)cc1)c1cccc([N+](=O)[O-])c1O`, for which the growth was 9.64% (active) in assay [1]; 4.69% (active) in assay [2]; 14.2% in assay [3]; 21.7% in assay [4]; 7.91% (active) in assay [5]; 8.14% (active) in assay [6]. Also, the growth in assay [7] was 19.9%; in assay [8] it was 14.1%.

Take `Nc1c(C(=O)Nc2cccc(C(F)(F)F)c2)sc2nc3c(cc12)CCCCC3`: the growth in assay [1] is -11.6% (active); in assay [2], 25.2%; in assay [3], 32.7%; in assay [4], 58.3%; in assay [5], 29.5%; in assay [6], -7.78% (active). Further, the growth was 46.9% in assay [7] and 35.7% in assay [8].

For `CC(Br)C(Br)c1cc2c(cc1Br)OCO2` (centres undefined), the growth is 73.7% in assay [1]; 100% in assay [2]; 97.9% in assay [3]; 109% in assay [4]; 93.9% in assay [5]; 88.5% in assay [6]. In addition, the growth in assay [7] was 96%; in assay [8], 103%.

Turning to `COc1cc(-c2csc(NC(=O)c3cc(C(F)(F)F)cc(C(F)(F)F)c3)n2)cc(OC)c1OC`, the growth in assay [1] was -15.9% (active); in assay [2], 18.7%; in assay [3], 28.6%; in assay [4] it was 44%; in assay [5] it was 18.4%; in assay [6], 14.4%. Moreover, the growth in assay [7] is 31%; in assay [8], 22.1%.

For `COc1ccc(/C=C/C(=O)c2cc(OC)c(OC)c(OC)c2)cc1OCc1cn(Cc2ccc(F)cc2)nn1`, the growth is 50.4% in assay [1]; 25.7% in assay [2]; 5.55% (active) in assay [3]; 15.4% in assay [4]; 13% in assay [5]; 15% in assay [6]. Moreover, the growth is 101% in assay [7] and 6.55% (active) in assay [8].

`COc1ccc(C(=O)/C=C/c2cc(C(=O)c3cc(OC)c(OC)c(OC)c3)ccc2OC)cc1`: the growth in assay [1] was 68%; in assay [2], 73.7%; in assay [3], 51.8%; in assay [4], 13.8%; in assay [5], 20.9%; in assay [6], 19.8%. The growth is 93.1% in assay [7] and 40.6% in assay [8].

As for `CN(C)c1ccc(/C=C\N=Nc2ccc(Br)cc2)cc1`, the growth was 37.1% in assay [1]; 69.1% in assay [2]; 41.7% in assay [3]; 29.5% in assay [4]; 36.8% in assay [5]; 50.6% in assay [6]. Also, the growth in assay [7] was 83%; in assay [8], 29.6%.

On to `Cc1cc(-c2ccccc2)c(C)n1Cc1ccc(Cl)cc1`, for which the growth in assay [1] was 50.5%; in assay [2], 37.7%; in assay [3] it was -18.4% (active); in assay [4] it was 22.7%; in assay [5], 23.5%; in assay [6] it was 15%. In addition, the figures for the growth in assay [7] and in assay [8] were 74.2% and 27.6%, respectively.

Turning to `CCOC(=O)CC/C(C)=N\Nc1ccc([N+](=O)[O-])cc1`, the growth in assay [1] was 41.8%; in assay [2] it was 82.4%; in assay [3], 28.4%; in assay [4], 57.2%; in assay [5], 79.9%; in assay [6] it was 48.7%. The growth in assay [7] was 60.4%; in assay [8], 22.2%.

`O=C(Nc1cc(C(F)(F)F)cc(C(F)(F)F)c1)Nc1ccc(OCc2nnc(-c3ccc(Cl)cc3)o2)c(F)c1`: the growth in assay [1] is 13.2%; in assay [2], 22.8%; in assay [3] it was 9.18% (active); in assay [4], 22.8%; in assay [5], 6.03% (active); in assay [6], 7.81% (active). The growth is 20.3% in assay [7] and 13.7% in assay [8].

For `NS(=O)(=O)c1ccc(CN2C(=O)c3cccc4cccc(c34)C2=O)cc1`, the growth in assay [1] is 78.1%; in assay [2] it was 96.2%; in assay [3] it was 114%; in assay [4], 104%; in assay [5] it was 93.9%; in assay [6] it was 92.7%. The growth in assay [7] is 107%; in assay [8], 99.1%.

`COc1ncc(-c2ccc3ncnc(Nc4cccc(Cl)c4)c3c2)cc1NS(=O)(=O)C1CC1`: the growth in assay [1] is -1.98% (active); in assay [2] it was 2.9% (active); in assay [3] it was 47.9%; in assay [4], 51.1%; in assay [5], 7.65% (active); in assay [6] it was 49.2%. Moreover, the growth in assay [7] was 59.9%; in assay [8], 69.7%.

As for `O=S(=O)(NCCNc1cc(-c2cn(-c3ccccc3)nc2-c2ccccc2)ccn1)c1cccc2ccccc12`, the growth is 24.3% in assay [1]; 49.3% in assay [2]; 46.3% in assay [3]; 62.5% in assay [4]; 28.2% in assay [5]; 34.8% in assay [6]. The growth in assay [7] is 56.4%; in assay [8], 41.6%.

With `CCC1=C[C@@H]2CN(C1)Cc1c([nH]c3ccccc13)[C@@](C(=O)OC)(c1cc3c(cc1OC)N(C=O)[C@H]1[C@@](O)(C(=O)OC)[C@H](OC(C)=O)[C@]4(CC)[C@@H]5C[C@@H]5CN5CC[C@]31[C@@H]54)C2`, the growth in assay [1] was 97.5%; in assay [2] it was 47.9%; in assay [3] it was -57.1% (active); in assay [4] it was 26.3%; in assay [5], 10.9%; in assay [6], 7.99% (active). Besides, the results for the growth in assay [7] and in assay [8] were -13% (active) and 8.8% (active), respectively.

`Nc1c(C(=O)Nc2ccccc2)sc2nc3c(cc12)CCCCC3`: the growth in assay [1] is 42.2%; in assay [2], 48.8%; in assay [3], -50.7% (active); in assay [4] it was 24.2%; in assay [5], 12.1%; in assay [6], 11.2%. The growth in assay [7] is 43.5%; in assay [8] it was 12.2%.

With `CSc1ccccc1C#C/C=C\C#Cc1ccccc1N1CCCCC1=O`, the growth in assay [1] is 95.1%; in assay [2], 92.1%; in assay [3], 107%; in assay [4], 100%; in assay [5] it was 94.9%; in assay [6], 95%. The growth is 99.9% in assay [7] and 114% in assay [8].

Take `C=C1C(=O)O[C@H]2[C@H]1CC/C(COC(=O)NCc1ccc(OC)cc1)=C\CC[C@@]1(C)O[C@@H]21`: the growth in assay [1] was 17.5%; in assay [2] it was 29.7%; in assay [3], 46.9%; in assay [4], 1.83% (active); in assay [5], 15.2%; in assay [6], -48.7% (active). Besides, the growth was 83.5% in assay [7] and 73.8% in assay [8].

For `O=C1CCC(=O)N1Cc1ccccc1`, the growth is 113% in assay [1]; 111% in assay [2]; 99.4% in assay [3]; 100% in assay [4]; 91.5% in assay [5]; 98.6% in assay [6]. Also, the growth in assay [7] is 101%; in assay [8], 96.4%.

`O=c1cc(C2NCCc3c2[nH]c2ccccc32)c2c(ccc3ccccc32)o1` (centres undefined): the growth in assay [1] was 59.1%; in assay [2] it was 82%; in assay [3], 81.7%; in assay [4] it was 59.6%; in assay [5], 81.8%; in assay [6], 42%. Moreover, the growth is 78.1% in assay [7] and 63.5% in assay [8].

With `COc1ccc(C2CC(=O)Nc3c2c(C)nn3-c2nc3ccccc3[nH]2)cc1OC` (centres undefined), the growth is 65.7% in assay [1]; 75.5% in assay [2]; 24.7% in assay [3]; 78.3% in assay [4]; 46.4% in assay [5]; 17.4% in assay [6]. Also, the growth was 96.5% in assay [7] and 82.6% in assay [8].

On to `COc1ccc(/C=C(\C#N)c2ccc([N+](=O)[O-])cc2)c2ccccc12`, for which the growth was 46.9% in assay [1]; 27.9% in assay [2]; 62.6% in assay [3]; 74.4% in assay [4]; 71.8% in assay [5]; 43.4% in assay [6]. Moreover, the growth in assay [7] was 80%; in assay [8], 75.6%.

`CCO/C=N/NC(=O)c1ccncc1`: the growth in assay [1] was 106%; in assay [2] it was 114%; in assay [3] it was 110%; in assay [4], 104%; in assay [5], 101%; in assay [6], 105%. Further, the growth is 113% in assay [7] and 106% in assay [8].

For `C=CC(=O)N[C@H](/C=C/C(=O)OCC)Cc1ccc(-c2cc(Cl)cc(Cl)c2)cc1`, the growth in assay [1] was 57.7%; in assay [2] it was 84.6%; in assay [3], 96.1%; in assay [4] it was 91.7%; in assay [5], 82.8%; in assay [6], 72.1%. Also, the growth in assay [7] is 94.6%; in assay [8] it was 89.8%.

On to `Cc1cc2c(C(C)C)c(O)c(O)c(C=NCCCCCCC(=O)O)c2c(O)c1-c1c(C)cc2c(C(C)C)c(O)c(O)c(C=NCCCCCCC(=O)O)c2c1O`, for which the growth was 26.9% in assay [1]; 37.8% in assay [2]; 27.2% in assay [3]; 27.2% in assay [4]; 11.7% in assay [5]; 17.6% in assay [6]. For the same compound, the growth was 33.5% in assay [7] and 15.7% in assay [8].
